PubChem BioAssay (NCI)
The panel holds about 83,000 compounds, 20% with a hit somewhere; the sample as a whole holds those more often.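 Cells were grown in 96-well plates and exposed to the test compound at a single concentration for 48 hours; results are reported as percent growth, with values below 10 considered active.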 The source made the active and inactive calls.

What follows are compounds tested on NCI/ADR-RES ovarian (assay: NCI-60 one-dose screen, 48 h (100 = growth as untreated, 0 = no growth, -100 = all killed)). Conditions: 10 µM.
Procedure: Growth inhibition of the NCI/ADR-RES human […] tumor cell line is measured as a screen for anti-cancer activity. Cells are grown in 96 well plates and exposed to the test compound for 48 hours. Compounds are tested at a single concentration, which is 10^-5 M for most compounds. The reported endpoint is percent growth (GI% or GIPRCNT), where numbers from 0 - 100% represent growth inhibition, and numbers from -100% - 0 represent cell death. For example, a value of 40 represents 60% growth inhibition. A value of 0 means no net growth occurred over the course of the experiment. A value of -40 indicates 40% of cells at the beginning of the experiment died by the end of the experiment. A value of -100 means all cells are dead at the end of the experiment.
NCI-60 Human Tumor Cell Lines Screen was performed using the standard one-dose NCI protocol, which is described in more detail at https://dtp.cancer.gov/discovery_development/nci-60/default.htm.
Compounds with GIPRCNT values below 10 were considered active. Activity score was based on GIPRCNT using the following formula: […]
Score is 0 for GIPRCNT values of 100 or above, 50 for GIPRCNT values of 0, and 100 for GIPRCNT values of -100.

Question: For `CC1=C(CCC=O)C2=C(C)C3(CC3)[C@@](C)(O)C(=O)C2=C1`, which growth is on record?
Answer: -43.5% (active)

Question: Which growth does the source give for `C[C@H]1[C@H](OC(=O)CCC(=O)N(CCCc2cn(-c3ccc([N+](=O)[O-])cc3)nn2)CCNc2ccnc3cc(Cl)ccc23)O[C@@H]2OC3(C)CC[C@H]4[C@H](C)CC[C@@H]1[C@@]24OO3` here?
Answer: 30.6% (inactive)

Question: Which growth does the source give for `COc1cc(OC)c(S(=O)(=O)N(CCCl)CCCl)cc1C(=O)/C=C/c1ccc(C)cc1` here?
Answer: 63.2% (inactive)

Question: `C[C@H]1[C@@H](CC(=O)N[C@@H](Cc2coc3ccccc23)B(O)O)O[C@@H]2OC3(C)CC[C@H]4[C@H](C)CC[C@@H]1[C@@]24OO3` was tested. Which growth did it give?
Answer: 27.6% (inactive)

Question: Which growth does the source give for `COC(=O)c1ccc(-n2cc(CCCN(CCNc3ccnc4cc(Cl)ccc34)C(=O)CCC(=O)O[C@@H]3O[C@@H]4OC5(C)CC[C@H]6[C@H](C)CC[C@@H]([C@H]3C)[C@@]46OO5)nn2)cc1` here?
Answer: 11.4% (inactive)

Question: Which growth does the source give for `COC(=O)C[C@](O)(CCC(C)C)C(=O)O[C@@H]1C(OC)=C[C@]23CCCN2CCc2cc4c(cc2[C@H]13)OCO4` here?
Answer: -29.7% (active)

Question: `C[C@H]1[C@H](OC(=O)CCC(=O)N(CCCc2cn(-c3ccc(CN4CCOCC4)cc3)nn2)CCNc2ccnc3cc(Cl)ccc23)O[C@@H]2OC3(C)CC[C@H]4[C@H](C)CC[C@@H]1[C@@]24OO3` was tested. Which growth did it give?
Answer: 26.1% (inactive)

Question: How did the growth turn out when `O=C(/C=C/c1ccc(F)cc1)c1nc2ccccc2n1Cc1ccc(Br)cc1` was run?
Answer: -59.8% (active)

Question: For `CC(=O)Oc1ccccc1C(=O)NC([Se])=NC1CCCCC1`, which growth is on record?
Answer: -16.4% (active)

Question: Which growth does the source give for `COc1cc2cc(C(=O)N3C[C@@H](CCl)c4c3cc(OC(=O)N3CCN(C)[C@@H]5CSSC[C@@H]53)c3ccccc43)[nH]c2c(OC)c1OC` here?
Answer: -22.2% (active)

Question: With `CC1=C2C(=C[C@@](C)(COP(=O)(Oc3ccccc3)Oc3ccccc3)[C@@H]2O)C(=O)[C@@](C)(O)C12CC2` as the compound, how does the growth read?
Answer: -75.5% (active)

Question: `CC[C@@]12CC(C(=O)OC)=C3Nc4cc5c(cc4[C@@]34CCN(C[C@H]3O[C@H]31)[C@@H]24)[C@@H]1[C@H](O5)[C@@H](O)[C@@]2(CC)CC(C(=O)OC)=C3Nc4cc(OC)ccc4[C@@]34CCN1[C@@H]24` was tested. Which growth did it give?
Answer: 1.32% (active)

Question: Which growth does the source give for `CC[C@]12C=CCN3CC[C@@]4(c5ccc(OC)cc5N(C)[C@H]4[C@@](O)(C(=O)OC)[C@@H]1OC(=O)CCC[P+](C1CCCCC1)(C1CCCCC1)C1CCCCC1)[C@@H]32` here?
Answer: 100% (inactive)

Question: With `CC1=C(C=O)C2=C(C)C3(CC3)[C@@](C)(O)C(=O)C2=C1` as the compound, how does the growth read?
Answer: 16% (inactive)

Question: How did the growth turn out when `O=C(/C=C/c1ccc(Cl)cc1Cl)c1nc2ccccc2n1Cc1ccc(Br)cc1` was run?
Answer: 82.1% (inactive)

Question: With `CC1=C(CCC=NNC(N)=O)C2=C(C)C3(CC3)[C@@](C)(O)C(=O)C2=C1` as the compound, how does the growth read?
Answer: -39.3% (active)

Question: `CC12CCC3(CCC(=O)NCCCNc4ccnc5cc(Cl)ccc45)[C@@](C)(OO[C@]3(C)O1)O2` was tested. Which growth did it give?
Answer: -14.7% (active)

Question: Which growth does the source give for `CC12OOC(C)(OO1)C2CCC(=O)NCCCNc1ccnc2cc(Cl)ccc12` (stereo not given) here?
Answer: 99.9% (inactive)

Question: With `Cc1ccc2[nH]c(=S)n(-c3ccc(F)cc3)c(=O)c2c1` as the compound, how does the growth read?
Answer: 103% (inactive)

Question: Which growth does the source give for `C[C@H]1[C@H](OC(=O)CCC(=O)N(CCCc2cn(-c3ccc(C#N)cc3)nn2)CCNc2ccnc3cc(Cl)ccc23)O[C@@H]2OC3(C)CC[C@H]4[C@H](C)CC[C@@H]1[C@@]24OO3` here?
Answer: 28.4% (inactive)

Question: For `N#C[Se]CC(=O)Nc1cccc(C(F)(F)F)c1`, which growth is on record?
Answer: -60.8% (active)

Question: Which growth does the source give for `C#CC[Se]C(=O)c1ccc2n[se]nc2c1` here?
Answer: 49.5% (inactive)

Question: How did the growth turn out when `O=C(/C=C/c1ccccc1)c1nc2ccccc2n1Cc1ccc(Br)cc1` was run?
Answer: -37.4% (active)

Question: For `CC[C@]12C=CCN3CC[C@@]4(c5ccc(OC)cc5N(C)[C@H]4[C@@](O)(C(=O)OC)[C@@H]1OC(=O)CCC[P+](c1ccc(F)cc1)(c1ccc(F)cc1)c1ccc(F)cc1)[C@@H]32`, which growth is on record?
Answer: 104% (inactive)

Question: With `CC(=C\C(=O)Oc1ccc2c3c1OC1C(O)CCC4(O)C(C2)N(CC2CCC2)CCC314)/C=C1\CCCc2ccccc21` (stereo not given) as the compound, how does the growth read?
Answer: 63.8% (inactive)

Question: How did the growth turn out when `O=C(NCCCCC(c1ccc(F)cc1)c1ccc(F)cc1)Nc1ccc([N+](=O)[O-])c(C(F)(F)F)c1` was run?
Answer: -4.02% (active)

Question: With `COP(=O)(CC(F)(F)C(F)(F)F)OC` as the compound, how does the growth read?
Answer: 61.8% (inactive)

Question: Which growth does the source give for `COCCOCCOCCOc1ccc(-n2cc(-c3ccc(O[C@H]4O[C@@H]5OC6(C)CC[C@H]7[C@H](C)CC[C@@H]([C@H]4C)[C@@]57OO6)cc3)nn2)cc1` here?
Answer: 34.2% (inactive)

Question: `C[C@H]1[C@H](OC(=O)CCC(=O)Nc2cnccn2)O[C@@H]2OC3(C)CC[C@H]4[C@H](C)CC[C@@H]1[C@@]24OO3` was tested. Which growth did it give?
Answer: 19.1% (inactive)

Question: For `CC[C@]12C=CCN3CC[C@@]4(c5ccc(OC)cc5N(C)[C@H]4[C@@](O)(C(=O)OC)[C@@H]1OC(=O)CCCC[P+](c1ccc(C)cc1)(c1ccc(C)cc1)c1ccc(C)cc1)[C@@H]32`, which growth is on record?
Answer: 71.8% (inactive)

Question: For `CC1=C(COCCOC(=O)c2ccc(S(=O)(=O)F)cc2)C2=C(C)C3(CC3)[C@@](C)(O)C(=O)C2=C1`, which growth is on record?
Answer: -43.2% (active)

Question: For `CC(=O)Oc1ccccc1C(=O)[Se]C(=NC(C)C)NC(C)C`, which growth is on record?
Answer: -25.3% (active)

Question: For `O=C(/C=C/c1ccc(Cl)cc1)c1nc2ccccc2n1Cc1ccc(Br)cc1`, which growth is on record?
Answer: 62.6% (inactive)

Question: For `CN(C)CCc1cn(C2CCC2)c2cccc(O)c12`, which growth is on record?
Answer: 74.3% (inactive)

Question: For `CC(C)C[C@H](NC(=O)CNC(=O)C[C@H]1O[C@@H]2OC3(C)CC[C@H]4[C@H](C)CC[C@@H]([C@H]1C)[C@@]24OO3)B(O)O`, which growth is on record?
Answer: 94.2% (inactive)

Question: With `COc1cc(OC)c(S(=O)(=O)N(CCCl)CCCl)cc1C(=O)/C=C/c1cc(OC)c(OC)c(OC)c1` as the compound, how does the growth read?
Answer: 4.75% (active)

Question: How did the growth turn out when `CCOP(=O)(CC(F)(F)C(F)(F)F)OCC` was run?
Answer: 14% (inactive)

Question: How did the growth turn out when `O=C(/C=C/c1ccccc1)c1nc2ccccc2n1Cc1ccc(F)cc1` was run?
Answer: -49.6% (active)

Question: How did the growth turn out when `C=CC[Se]C(=O)c1cncc(C(=O)[Se]CC=C)c1` was run?
Answer: -70.2% (active)

Question: For `O=C(/C=C/c1ccco1)c1nc2ccccc2n1Cc1ccc(F)cc1`, which growth is on record?
Answer: 72.5% (inactive)
